GALC G270D act – galactocerebrosidase G270D activity enhancement, cell-based. 145M-Twi-hGALC-G270D cells (Twitcher mouse brain line with human GALC G270D), HMU-beta-Gal fluorescence, 48 h. Potency, µM (series often up to 57.5 µM), hits mostly activators. 0.1% of 45,000 active. AID 1159614; also: nearly all actives have a fitted effect of over 65% in size
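Live 145M-Twi cells (Twitcher mouse brain-derived, GALC-null) stably expressing human GALC-G270D, with a wild-type GALC line, were compound-treated. Residual GALC activity was then read as fluorescence from 0.1 mM final HMU-β-gal at pH 5.2; higher signal means activation.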
p53null 39C tox – p53 null cell cytotoxicity, nonpermissive temperature; H1299 p53-null (neo) cells, 39C, ATPlite viability, 24 h; Potency, µM (top dose mostly 46.1 µM), most hits filed as cytotoxic; 0.97% of 55,000 active; also: nearly all actives have a fitted effect of over 50% in size
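ATP-luminescence viability readout (ATPlite, 20 min RT) after 24 hr compound treatment at 39C of H1299-neo or H1299-p53A138V cells; titration up to 46 uM; normalized to DMSO and 100 uM tamoxifen; Hill-fit AC50.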
FH mod – Identification of activators of human fumarate hydratase by quantitative high-throughput screening; 0.22% of 54,000 active; Potency, µM (titrated, usually from 79.9 µM), usual class: inhibitors; Fumarate hydratase, mitochondrial (Homo sapiens), P07954; FH coupled MDH/diaphorase resazurin fluorescence, 15 min; also: the screen sought activators but most active calls are inhibition curves; nearly all actives have a fitted effect of over 45% in size
Target sequence (P07954 whole entry, looked up): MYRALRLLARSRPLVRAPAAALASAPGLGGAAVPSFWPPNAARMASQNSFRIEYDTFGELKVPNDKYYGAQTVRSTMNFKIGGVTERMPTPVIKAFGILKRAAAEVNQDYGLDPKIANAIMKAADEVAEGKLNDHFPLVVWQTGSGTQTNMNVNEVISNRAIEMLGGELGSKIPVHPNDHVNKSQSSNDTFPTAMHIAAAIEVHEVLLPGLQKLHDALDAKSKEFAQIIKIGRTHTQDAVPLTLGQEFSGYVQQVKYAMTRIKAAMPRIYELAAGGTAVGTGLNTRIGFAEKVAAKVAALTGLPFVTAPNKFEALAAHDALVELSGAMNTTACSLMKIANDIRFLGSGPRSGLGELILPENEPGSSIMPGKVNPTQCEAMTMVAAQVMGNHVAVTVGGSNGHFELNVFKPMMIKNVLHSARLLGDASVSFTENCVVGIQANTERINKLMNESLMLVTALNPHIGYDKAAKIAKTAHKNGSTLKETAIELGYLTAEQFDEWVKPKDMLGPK
NTMT1 inh – blocks human N-terminal methyltransferase 1 activity | Potency, µM (titrated, usually from 114 µM), hits mostly inhibitors | 2.5% of 59,000 active | NTMT1 MTase-Glo SAH luminescence, purified enzyme; also: nearly all actives have a fitted effect of over 65% in size
Target sequence (Q9BV86 whole entry, looked up): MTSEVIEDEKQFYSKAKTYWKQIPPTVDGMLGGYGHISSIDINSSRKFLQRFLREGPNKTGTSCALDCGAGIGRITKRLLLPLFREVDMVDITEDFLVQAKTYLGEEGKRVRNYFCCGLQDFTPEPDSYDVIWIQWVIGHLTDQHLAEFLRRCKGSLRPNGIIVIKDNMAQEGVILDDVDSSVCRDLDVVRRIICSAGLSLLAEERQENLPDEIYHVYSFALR
GPR32 ag – activates human resolvin D1 receptor GPR32; O75388; CHO-K1 GPR32 beta-arrestin PathHunter luminescence, 90 min; zero percent set by DMSO-only wells; activation, % at 76.9 µM; 2.5% of 48,000 active; AID 1346428;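 active = activation of at least 60% and not above a set upper limit, about 1 call in 100 departs from these limits; inconclusive = activation of 40% to 60%, or above that upper limit; inactive = activation under 40%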
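PathHunter enzyme-fragment complementation, CHO-K1 GPR32 stable line; 2,500 cells/well, overnight attach; cpd 90 min 37 °C 5% CO2; detection reagent 1 h RT; chemiluminescence. DMSO = EC0.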
p53null 32C kill – selectivity test: cytotoxicity in p53 null cells, permissive temperature; H1299-neo p53 null cells, ATP luminescence, 24 h, 32C; Potency, µM (top dose mostly 46.1 µM), actives largely listed as cytotoxic; 0.62% of 55,000 active; AID 903; also: nearly all actives have a fitted effect of over 55% in size
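H1299-neo (p53-null) cells, 600/well, were pre-incubated overnight at 37C, then exposed to compounds at up to 46 uM for 24 hr at 32C. Viability was measured as ATP content by luminescence, and AC50 values came from Hill fits.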
Numbers stand for hits; . = inactive; ? = inconclusive; / = no result given; ! = repeats disagree; [ ] = dose if it differs, or a comment. Sampled rows, rich in hits. Any-hit rate of the full collection: about 3.9%. Unless noted, calls follow the shape of the dose curve; as a rule, active = well fitted curve in the direction sought with a large enough effect; inconclusive = small, poorly fitted or top-dose-only effect, or another doubt; inactive = no such curve, though single readings can be large; an effect the other way counts as inactive or inconclusive.

SMILES	GALC G270D act	p53null 39C tox	FH mod	NTMT1 inh	GPR32 ag	p53null 32C kill
Cc1cc(SCc2sc(-c3ccc(C(F)(F)F)cc3)nc2C)ccc1OCC(=O)O	/	/	.	79.4µM!	/	/
COc1cccc(NC(=O)Nc2cc(-c3cn4cccnc4n3)ccc2OC)c1	.	7.9µM	.	.	.	16µM
COc1ccc(-c2nc(C)c(CCNC(=O)c3c(F)cccc3F)s2)cc1	.	.	.	.	80	.
C=CCn1c(=O)c2cnc(Nc3ccc(N4CCN(C)CC4)cc3)nc2n1-c1cccc(C(C)(C)O)n1	/	/	?	40µM!	/	/
Cc1nc2c(c(C)nn2C(C)(C)C)c(C)c1CCC(=O)Nc1ccc(F)cc1	.	.	.	.	74	.
CCc1cnc2c(c1SCC(=O)N1CCCCC1)c(=O)n(C)c(=O)n2C	.	.	.	.	.	.
Clc1ccc(CSc2nc3ncccc3[nH]2)cc1	.	?	.	.	.	10µM
COc1ccc(CCNC(=O)CSc2cn(CCNC(=O)c3ccccc3F)c3ccccc23)cc1OC	.	/	.	.	80	/
Cc1cccc(-c2nc(SCCCOc3ccc(Cl)c(C)c3)n3[nH]c(=O)cc3n2)c1	.	.	.	.	.	.
COc1cccc(CC(=O)Nc2ccc(-c3nc4ccccc4s3)cc2)c1	.	.	.	.	?	.
CN1C(=O)N[C@H](Cc2c[nH]c3c(Cl)cccc23)C1=O	/	/	/	.	/	/
COc1ccc2nc(C)cc(Nc3ccc(Cl)c(Cl)c3)c2c1	.	12.6µM	.	.	.	?
CC(C)(C)OC(=O)N1CCN(c2cnc(NCc3ccc(-c4ccc(C#N)cc4)o3)cn2)CC1	/	/	/	.	/	/
Cc1oc(-c2cccc(Cl)c2)nc1CS(=O)(=O)CC(=O)NCc1ccccc1Cl	.	.	.	89µM	.	.
CCCN(CCC)CCNC(=O)c1cc2c(-c3ccc(Cl)cc3)nn(C)c2s1	.	12.6µM	.	?	.	?
CC(C)(C)c1ccc(C(=O)NCC(c2cccs2)S(=O)(=O)c2cccs2)cc1 (stereo not drawn)	.	.	?	.	.	.
CCCN(C(=O)c1cc2c(s1)-c1c(C)cccc1OC2)c1ccc(OCC)cc1	.	.	.	.	.	?
O=C(CN1CCN(Cc2ccccc2Cl)C1=O)NCCc1ccc(Cl)cc1	.	.	.	.	71.1	.
Nc1ncc(C(=O)NC2CN(C(=O)C3CC3)C2)c2ccc(-c3cccc(F)c3)nc12	/	/	/	.	/	/
CC/C(=C(/c1ccc(O)cc1)c1ccc(OCCNC)cc1)c1ccccc1	/	/	/	11.2µM	/	/
COc1ccc(N2CCN(c3ncnc4c3cnn4C)CC2)cc1	.	.	?	?	.	.
CCN(C)S(=O)(=O)Nc1ccc(F)c(C(=O)c2c[nH]c3ncc(-c4cnc(C5CC5)nc4)cc23)c1F	/	/	/	.	/	/
CCOC(=O)c1ccc(NC(=O)CN2C(=O)C(C)(C)c3ccccc32)cc1	.	.	.	.	109	?
COc1ccc(C2c3c(-c4ccc(F)cc4)n[nH]c3C(=O)N2c2ccccc2)cc1OC (stereo not drawn)	.	?	?	.	.	.
Cc1cc2c(cc1NC(=O)c1ccccc1Cl)n(C)c(=O)c(=O)n2C	.	.	.	.	.	.
SMILES	GALC G270D act	p53null 39C tox	FH mod	NTMT1 inh	GPR32 ag	p53null 32C kill
Cc1ccc(Nc2c(-c3ccc(C)o3)nc3cccc(C)n23)cc1	.	.	?	7.9µM	.	.
Cc1cc(N2CCN(C)CC2)nc2ccc(NC(=O)c3ccc(C(C)(C)C)cc3)cc12	.	13µM	?	.	.	25µM
COc1ccccc1C(=O)N(Cc1nc(-c2cccc(C)c2)no1)C(C)C	.	.	.	.	87	.
CN1CCc2cccc3c2C1Cc1ccc(O)c(O)c1-3 (stereo not drawn)	/	/	14.1µM	/	.	/
CCOc1ccc(N(CC)C(=O)c2cc3c(s2)-c2ccc(Cl)cc2SC3)cc1	.	10µM	.	.	.	.
O=C(O)Cc1cccc(OCCCN(Cc2cccc(C(F)(F)F)c2Cl)CC(c2ccccc2)c2ccccc2)c1	/	/	.	40µM	/	/
CC(=O)Nc1sc2c(c1-c1ccc3c(c1)OCCO3)CCNC2	/	/	/	.	/	/
CC(=O)Nc1cccc(-c2csc(Nc3ccc(C)cn3)n2)c1	/	/	/	/	/	11µM
CN(CCCN1c2ccccc2CCc2ccccc21)CC(=O)c1ccc(Cl)cc1	.	/	.	31.6µM	108.9	/
COc1ccc(NC(=O)CSc2n[nH]c(-c3ccccc3)n2)cc1Cl	.	.	?	.	.	.
CCc1ccc(C(=O)CC2(O)C(=O)N(Cc3ccc(C)cc3)c3ccccc32)cc1 (stereo not drawn)	.	?	.	.	.	.
COc1ccc(-c2cc(C(F)(F)F)nc(S(C)(=O)=O)n2)cc1	.	?	.	.	108.5	?
Cc1cccc(NC(=O)CSc2ncc(-c3ccc(Br)cc3)[nH]2)c1	.	20µM	.	.	.	.
Cc1ccc2nc(-c3ccc(NC(=O)CN4C(=O)c5ccccc5C4=O)cc3)sc2c1	/	/	/	/	/	22.4µM
C=C1CCCC2(C)CC3(OC)OC(=O)C(C)=C3CC12 (stereo not drawn)	/	/	.	.	/	/
CN(C)CCN(Cc1ccco1)C(=O)c1oc2ccccc2c1NC(=O)c1cccc(F)c1	?	12.6µM	.	?	.	.
C[C@H](NC(=O)CCc1nc2ccccc2c(=O)[nH]1)c1ccccc1	/	/	.	.	/	/
O=C(Nc1ccn[nH]1)c1c(F)cccc1F	/	/	.	.	/	/
CC1NC(=O)CCCNC(=O)C(Cc2c[nH]c3ccccc23)NC(=O)C(C)NC(=O)C(C(C)C)NC(=O)C(C(C)c2ccccc2)NC(=O)C(C(C)C)NC1=O (stereo not drawn)	/	/	.	.[12.6 µM]	/	/
Cn1cc(-c2nc(N[C@@H]3CCCC[C@@H]3N)c(F)c3c2C(=O)NC3)cn1	/	/	/	.[12.6 µM]	/	/
O=C1NC(=O)[C@@H](c2c[nH]c3ccccc23)[C@H]1c1cn2c3c(cccc13)CCC2	/	/	/	.	/	/
Cc1cc(O)cc(Oc2cc(C)c(C(=O)O)c(O)c2)c1	/	/	.	?	/	/
Cc1ccccc1NC(=O)CSc1nc2ccc(NC(=O)CCc3ccccc3)cc2s1	.	.	.	.	.	.
Nc1ccc(-c2nnc(NC(=O)Nc3ccc(Cl)c(Cl)c3)s2)cc1	/	/	/	.	/	/
Cn1nnnc1SCCNCc1cc(Br)ccc1OCc1ccccc1Cl	.	.	?	.	75	.

Compound activity as filed in PubChem.
